# Sampled rows, rich in hits. Any-hit rate of the full collection: about 9.3%.
# NPC1 prom act – activates the NPC1 promoter. 320,000 compounds, 2.4% hits. Huh7 NPC1 promoter luciferase reporter, 24 h. Potency, µM (titrated, usually from 9.22 µM), hits mostly activators; further: nearly all actives have a fitted effect of over 60% in size
#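 Luminescence read-out of NPC1 promoter-driven luciferase in stably transfected Huh7 cells; compounds delivered in DMSO and left 24 h at 37C, 5% CO2, qHTS titration format.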
# ELG1 DNA repair – blocks ELG1-dependent DNA repair in HEK293T cells; HEK293T ELG1-luciferase reporter, luminescence, 16 h; DNA damage induced by 5-fluorouridine; Potency, µM (top dose mostly 46.1 µM), most hits filed as inhibitors; 330,000 compounds, 2.3% hits; further: nearly all actives have a fitted effect of over 55% in size
#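 5-Fluorouridine DNA damage + compound/DMSO, 2,000 cells/well, 16 h, 37 °C/5% CO2. ONE-Glo, 30 min RT, luminescence. Readout = decrease in reporter signal.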
# Rab9 promoter act – Rab9 promoter activation. Huh7 Rab9 promoter-luciferase reporter, luminescence, 24 h. Potency, µM (doses to about 9.22 µM), hits mostly activators. 320,000 compounds, 2.8% hits. AID 485297; further: nearly all actives have a fitted effect of over 60% in size
#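 Luminescence from Amplite-detected luciferase (10 minutes, ambient) reports Rab9 promoter activation. Before that, stable Rab9-luciferase Huh7 cells (1500/well, reduced-serum OP-MEM I plus 10% FBS) were exposed to compound for 24 hours at 37C.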
# FLuc counter – firefly luciferase modulation, counter-screen for miR-21 project; P08659; purified FLuc, Km substrates, luminescence inhibition; Potency, µM (doses to about 57.5 µM), usual class: inhibitors; 360,000 compounds, 6.9% hits; further: nearly all actives have a fitted effect of over 55% in size
# Target sequence (P08659 whole entry, looked up): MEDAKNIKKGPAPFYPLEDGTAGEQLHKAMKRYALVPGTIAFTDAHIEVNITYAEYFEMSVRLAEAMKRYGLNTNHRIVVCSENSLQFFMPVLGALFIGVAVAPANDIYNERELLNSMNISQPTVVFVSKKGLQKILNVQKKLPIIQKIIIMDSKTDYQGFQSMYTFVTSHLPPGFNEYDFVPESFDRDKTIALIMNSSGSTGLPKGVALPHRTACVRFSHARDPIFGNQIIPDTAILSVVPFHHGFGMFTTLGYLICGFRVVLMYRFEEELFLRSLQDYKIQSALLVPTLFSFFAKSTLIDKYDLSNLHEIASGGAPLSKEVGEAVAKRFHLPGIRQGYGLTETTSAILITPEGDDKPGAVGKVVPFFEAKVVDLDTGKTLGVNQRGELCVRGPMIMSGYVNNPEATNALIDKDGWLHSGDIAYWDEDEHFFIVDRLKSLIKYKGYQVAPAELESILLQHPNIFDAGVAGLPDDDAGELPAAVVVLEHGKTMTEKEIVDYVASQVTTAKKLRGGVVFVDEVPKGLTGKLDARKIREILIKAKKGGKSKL
#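 Purified P. pyralis luciferase, 10 nM final, with Km-level 10 uM D-luciferin and 10 uM ATP in 50 mM Tris acetate pH 7.5, 10 mM Mg acetate, 0.01% Tween-20, 0.05% BSA; 6-point qHTS titration about 60 µM downward; luminescence read.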
# ELG1 genotox – genotoxicity induction in ELG1-luciferase HEK293T cells. HEK293T ELG1-luciferase reporter, luminescence, 16 h. Potency, µM (titrated, usually from 46 µM), actives largely listed as activators. 330,000 compounds, 1.3% hits; further: nearly all actives have a fitted effect of over 60% in size
#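 ELG1-luciferase HEK293T cells, 2,000/well; compound pinned in; 16 hr, 37 °C, 5% CO2; ONE-Glo, 30 min RT; luminescence on CCD imager.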
# SMN2 splice up – enhancers of SMN2 splice variant expression. HEK293 SMN2-luciferase splicing reporter, luminescence, 30-36 h. Potency, µM (top dose mostly 46.1 µM), usual class: activators. 210,000 compounds, 2.8% hits; further: nearly all actives have a fitted effect of over 55% in size
#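 qHTS luciferase splicing reporter: luminescence rises when SMN2 exon 7 is included in transfected HEK293 cells. Compound exposure lasted 30-36 h at 37C, with 4.5 mM final sodium butyrate as control, followed by a ONE-Glo read.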
# A number is an active result; i = inactive; ? = inconclusive; nt = no result shown; [ ] = dose if it differs, or a comment. The call rests on the fitted dose curve; in most records, active means well fitted curve in the direction sought with a large enough effect; inconclusive means small, poorly fitted or top-dose-only effect, or another doubt; inactive means no such curve, though single readings can be large; an effect the other way counts as inactive or inconclusive.
SMILES,NPC1 prom act,ELG1 DNA repair,Rab9 promoter act,FLuc counter,ELG1 genotox,SMN2 splice up
O=C(Nc1ccc(-c2csc(Nc3cccc(C(F)(F)F)c3)n2)cc1)c1ccccc1,i,11.6µM,i,i,i,nt
CCCCCC(=O)N/N=C/c1ccc(N(C)C)cc1,?,?,?,12µM,?,?
COc1cc2ccccc2cc1C(=O)OCC(=O)N1CCOCC1,i,i,i,i,i,i
Cc1cc(SCC(=O)c2ccc(Cl)cc2)nc(=O)[nH]1,1.3µM,?,1.6µM,4.8µM,?,nt
O=C1[C@@H]2C(c3cccnc3)=NO[C@@H]2C(=O)N1c1ccc2ccccc2c1,i,i,i,i,i,nt
O=C(O)C1CCC(c2ccc(-c3ccccc3)cc2)CC1 (configuration not stated),2.8µM,?,?,6.7µM,?,nt
CSc1nc(N2CCN(C)CC2)c2c(c1C#N)CC(C)(C)OC2,i,8.2µM,i,i,i,nt
COCC(C)n1c(C)cc(C(=O)CSc2nnc(-c3ccco3)o2)c1C (configuration not stated),nt,i,nt,nt,i,nt
Cc1ccc(CNC(=O)CCCCCn2c(=O)[nH]c3ccccc3c2=O)cc1,nt,nt,nt,i,nt,nt
Cc1ccc(-c2noc(CN3CCCCC3)n2)cc1,?,?,?,19µM,13µM,?
O=C(Nc1cccc(F)c1)N1CCCC2(CCN(S(=O)(=O)c3ccccc3)CC2)C1,nt,nt,nt,nt,nt,i
CCn1c(=O)c([N+](=O)[O-])c(NCCCn2ccnc2)c2ccccc21,i,i,i,i,i,nt
CCc1nnc(NS(=O)(=O)c2ccc(NC(=O)OC)cc2)s1,i,i,i,i,i,i
CCOC(=O)N1CCN(C(=O)CNC(=O)c2nn(-c3ccc(OC)cc3)c(=O)c3ccccc23)CC1,i,i,?,3.8µM,i,i
COc1ccc(Br)cc1CNC(=O)CN1C(=O)CCCc2ccccc21,nt,nt,nt,i,nt,nt
CCn1c(=O)c2ccccc2n(CC(=O)NCCC2=CCCCC2)c1=O,i,i,i,i,i,nt
Cn1c(N=Nc2ccccc2)nc2ccccc21,0.71µM,?,0.4µM,0.48µM,1.2µM,0.63µM
CCCOc1ccccc1C1NC(=O)NC(C)=C1C(=O)OCc1ccccc1 (configuration not stated),i,16µM,i,i,i,nt
S=C(NCc1cccnc1)Nc1ccc(Oc2ccc(Cl)cc2)cc1,i,10.3µM,i,i,i,nt
Cc1ccc(NC(=O)c2nsc(Cl)c2Cl)cc1,3.5µM,?,2.8µM,1.7µM,?,nt
CC(=O)Nc1ccc(-c2csc(N3CCC(C(N)=O)CC3)n2)cc1,nt,nt,nt,i,nt,nt
COC(=O)c1sc(-c2ccc(Cl)cc2)cc1NC(=O)CSCC(=O)O,i,i,i,13µM,i,nt
COc1ccc(NC(=O)c2ccccc2Oc2ccccc2)cc1,i,i,i,i,i,nt
CCCC(=O)N1CCN(c2nc3ccc(Cl)cc3s2)CC1,?,?,?,12µM,?,nt
O=c1c2ccccc2nc(/C=C/c2ccc([N+](=O)[O-])o2)n1CCCO,i,14.6µM,i,i,?,i
SMILES,NPC1 prom act,ELG1 DNA repair,Rab9 promoter act,FLuc counter,ELG1 genotox,SMN2 splice up
Cc1ccc(C(=O)Nc2cccc(-c3nc4ccccc4o3)c2)c(Cl)c1,nt,nt,nt,?,nt,i
O=C(Nc1ccc2c(c1)OCO2)Nc1ccc2c(c1)OCO2,1.4µM,?,1.8µM,?,?,7.9µM
COc1ccc(CCNc2oc(COc3ccc(Br)cc3)nc2C#N)cc1OC,i,21µM,i,i,i,i
Cc1ccccc1C(=O)O/N=C(\N)c1ccc([N+](=O)[O-])cc1,?,?,?,19µM,?,nt
CCn1nc(C(=O)OCC(=O)c2ccc(F)cc2)c2ccccc2c1=O,i,i,i,i,i,i
CC(C)c1nc(N2CCN(C(=O)c3ccccc3)CC2)c(C#N)c2c1COC(C)(C)C2,i,?,i,i,i,i
COCCn1c(=O)[nH]c2cc(C(=O)Nc3nnc(C)s3)ccc21,i,?,?,13.5µM,?,nt
CCOc1ccc2nc(NC(=O)CS(=O)(=O)c3ccc(C)cc3)sc2c1,i,i,i,21.3µM,i,i
CC(C)(C)c1ccc(OCc2cnc(Cl)s2)cc1,i,?,?,13µM,?,i
CC(=O)c1cccc(N=c2scc(-c3ccc(S(=O)(=O)N4CCOCC4)cc3)n2CCO)c1,i,?,i,i,i,i
CCOC(=O)CSc1nc(N2CCOCC2)c2c(c1C#N)CC(C)(C)OC2,i,2.06µM,i,i,i,nt
COC(=O)Nc1ccc(S(=O)(=O)Nc2cnc3ccccc3n2)cc1,i,i,i,i,i,i
O=C(CCNS(=O)(=O)c1cccs1)N1CCN(c2cccc(Cl)c2)CC1,i,i,i,i,i,nt
O=C(NCCc1c[nH]c2ccccc12)OCCCCOC(=O)NCCc1c[nH]c2ccccc12,i,?,i,i,i,nt
Cc1ccccc1CC(=O)Nc1ccc2c(c1)CCC2,i,?,i,?,i,nt
Clc1ccc(-c2cn3nc4c(nc3n2)CCCC4)cc1,0.199µM,?,0.316µM,0.239µM,?,1.78µM
CSc1ncc(C(=O)N2CCN(c3cccc(Cl)c3)CC2)c(C)n1,nt,nt,nt,i,nt,nt
Cc1ccc(Nc2nc(N)nc(CSc3nc4ccccc4s3)n2)cc1,i,?,i,i,i,i
CC(=O)c1ccc(OCc2cc(=O)n3ccsc3n2)cc1,?,?,3.98µM,?,?,?
COC1=CC(=O)c2ccccc2C1=O,nt,18µM,nt,nt,i,nt
CCOC(=O)c1ccc(Cl)c(S(=O)(=O)N2CCCC2)c1,i,i,i,i,i,i
COc1cc2c(C#N)c(N3CCc4ccccc4C3)nc(N)c2c(N)n1,i,?,i,21.3µM,i,i
CC1CCCCN1C(=O)c1ccc(OC2CCN(S(=O)(=O)N(C)C)CC2)cc1 (configuration not stated),i,9.2µM,i,?,i,nt
O=C(COC(=O)COc1ccccc1)NCCc1ccccc1,i,i,i,i,i,nt
CC(C)[C@@H](NC(=O)C1CCN(C(=O)[C@@H]2CCCN2C(=O)OC(C)(C)C)CC1)C(=O)NCc1ccc(F)cc1,i,i,i,i,i,nt
SMILES,NPC1 prom act,ELG1 DNA repair,Rab9 promoter act,FLuc counter,ELG1 genotox,SMN2 splice up
Cc1cc(NC(=O)CSc2nc3c(cc2C#N)CCCC3)no1,2.51µM,?,1.58µM,?,?,3.98µM
O=c1[nH]c2ccccc2nc1Cc1ccc(Cl)cc1,i,i,i,i,i,nt
CC(=O)c1ccc(N=Nc2ccc(C)cc2)cc1,0.32µM,?,0.32µM,0.95µM,0.46µM,1.3µM
C/C(=N\NC(=O)CCn1nnc2ccccc21)c1cccs1,i,?,i,?,i,nt
Cc1ccc(S(=O)(=O)N2CCCOC2CNC(=O)C(=O)NCCc2c[nH]c3ccccc23)cc1 (configuration not stated),i,23.1µM,i,i,i,i
CCCN(Cc1ccccc1)C(=S)Nc1ccc(SC(F)F)cc1,i,23µM,i,i,i,i

# Screening results as filed in PubChem BioAssay.
